Measurements published in PubChem BioAssay (EPA / NIEHS).
Activity calls are given as the source filed them. Rule for the calls: active = hit-call score of the fitted dose curve at least 0.9, where 1 is the maximum; inactive = score below 0.9.

How the values were obtained:
[1] = ATG_GLI_CIS: Attagene CIS-FACTORIAL HepG2 Assay for human Zinc Finger Protein GLI1 (AID 2282945); details: HepG2, Attagene cis-factorial reporter mRNA, GLI element; actives raise or lower the signal
Summary of the method: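 Bidirectional curve fits relative to DMSO, using reporter mRNA levels from RT-PCR plus capillary electrophoresis. Cells were HepG2 transiently carrying cis-regulated reporter constructs, harvested 24 h after dosing.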

[2] = target: Bile acid receptor (Homo sapiens) (UniProt Q96RI1); test: ATG_IR1_CIS: Attagene CIS-FACTORIAL HepG2 Assay for human Nuclear Receptor Subfamily 1 Group H Member 4 (NR1H4), IR1 submotif (AID 2282946); details: IR1 reporter transcription, actives raise or lower the signal
Summary of the method: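 HepG2 cells transiently transfected with multiplexed cis-element reporter units read endogenous transcription factor activity. After 24 h compound exposure, reporter mRNA was quantified by RT-PCR, fluorescent labelling, HpaI digestion and capillary electrophoresis; bidirectional fitting versus DMSO baseline.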

[3] = ATG_ISRE_CIS: Attagene CIS-FACTORIAL HepG2 Assay for human Interferon Regulatory Factor 1 (IRF1) binding to an Interferon-Stimulated Response Element (ISRE) (AID 2282948); details: HepG2 ISRE cis-reporter (Attagene), mRNA transcription readout; actives raise or lower the signal
Summary of the method: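 Signal reflects induction or loss of ISRE-linked reporter mRNA in transiently transfected HepG2 cells after a 24 h treatment, detected by fluorescent RT-PCR fragments on capillary electrophoresis and normalised to DMSO.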

[4] = ATG_M_32_CIS: Attagene CIS-FACTORIAL HepG2 Assay for M32 Transcription Factor (Internal Marker) (AID 2282949); details: HepG2 Attagene cis-factorial M32 reporter, mRNA; actives raise or lower the signal;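 note: background control marker of the multiplexed CIS panel rather than a real target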
Summary of the method: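 HepG2 human liver cells transiently transfected with cis-promoter-driven multiple reporter transcription units, dosed 24 h. Reporter mRNA quantified by RT-PCR, FAM-labelled primer extension, HpaI digest and capillary electrophoresis; bidirectional fit versus DMSO baseline.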

[5] = ATG_M_06_CIS: Attagene CIS-FACTORIAL HepG2 Assay for M06 Transcription Factor (Internal Marker) (AID 2282950); details: HepG2 Attagene CIS-FACTORIAL M06 internal marker reporter; actives raise or lower the signal
Summary of the method: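 Internal background marker within multiplexed cis-reporter HepG2 system. Cells transiently transfected, dosed 24 h; reporter mRNA measured by RT-PCR, HpaI digestion and capillary electrophoresis. Bidirectional fit relative to DMSO.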

[6] = target: Hypoxia-inducible factor 1-alpha (Homo sapiens) (UniProt Q16665); test: ATG_HIF1a_CIS: Attagene CIS-FACTORIAL HepG2 Assay for human Hypoxia Inducible Factor 1 (HIF1A) (AID 2282951); details: HepG2 Attagene cis-factorial HIF1a reporter transcription; actives raise or lower the signal
Summary of the method: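 After 24 h chemical exposure of reporter-transfected HepG2 cells, reporter cDNA was PCR-amplified, labelled by 6-FAM primer extension (2 min 95 C, 20 s 68 C, 10 min 72 C), HpaI-cut (2 h, 37 C) and analysed by CE.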

[7] = target: Hepatocyte nuclear factor 6 (Homo sapiens) (UniProt Q9UBC0); test: ATG_HNF6_CIS: Attagene CIS-FACTORIAL HepG2 Assay for human Hepatocyte Nuclear Factor 6 (HNF6) (AID 2282952); details: HepG2 Attagene cis-factorial HNF6 reporter transcription; actives raise or lower the signal
Summary of the method: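 Activity values derive from bidirectional fitting against DMSO of reporter mRNA levels, measured by capillary electrophoresis of labelled RT-PCR products from HepG2 cells exposed 24 h.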

[8] = target: Heat shock factor protein 1 (Homo sapiens) (UniProt Q00613); test: ATG_HSE_CIS: Attagene CIS-FACTORIAL HepG2 Assay for human Heat Shock Transcription Factor 1 (HSE) (AID 2282953); details: HepG2 HSE cis-reporter, Attagene RNA transcription; actives raise or lower the signal
Summary of the method: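 HepG2 cells transfected with cis-promoter reporter units sensing endogenous transcription factor activity; reporter mRNA quantified 24 h post-dose by RT-PCR and capillary electrophoresis of 6-FAM-labelled products. Bidirectional fitting against DMSO.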

[9] = ATG_MRE_CIS: Attagene CIS-FACTORIAL HepG2 Assay for human Metal Responsive Element (MRE) (AID 2282954); details: HepG2 MRE cis-reporter transcription, Attagene multiplex; actives raise or lower the signal
Summary of the method: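 Endogenous MRE-dependent transcription read as reporter mRNA in transiently transfected human HepG2 cells at 24 h. RNA reverse-transcribed, PCR-amplified, labelled and resolved by capillary electrophoresis; gain or loss relative to DMSO.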

[10] = ATG_PBREM_CIS: Attagene CIS-FACTORIAL HepG2 Assay for human Phenobarbital-responsive Enhancer Module (PBREM) (AID 2282955); details: HepG2 PBREM cis-reporter, Attagene multiplexed transcription; actives raise or lower the signal
Summary of the method: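 Measures endogenous factor action on a phenobarbital-responsive enhancer module. HepG2 transiently carrying cis reporters, 24 h treatment, mRNA read-out by RT-PCR plus capillary electrophoresis.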

[11] = target: Paired box protein Pax-6 (Homo sapiens) (UniProt P26367); test: ATG_Pax6_CIS: Attagene CIS-FACTORIAL HepG2 Assay for human Paired Box 6 (PAX6) (AID 2282956); details: HepG2 CIS-FACTORIAL PAX6 reporter transcription, RNA readout; actives raise or lower the signal
Summary of the method: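 Values derive from bidirectional curve fitting of reporter mRNA signal relative to DMSO. HepG2 cells bearing transfected cis-regulated MRTUs were exposed for 24 h; transcripts were read by RT-PCR and capillary electrophoresis.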

[12] = ATG_PXRE_CIS: Attagene CIS-FACTORIAL HepG2 Assay for human Pregnane X Receptor Element (PXRE) (AID 2282957); details: HepG2 Attagene CIS-FACTORIAL PXRE reporter, mRNA; actives raise or lower the signal
Summary of the method: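 Fluorescent capillary electrophoresis of amplified reporter cDNA gave the signal, collected 24 h after dosing HepG2 cells that held transfected cis-element reporter constructs.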

[13] = ATG_RORE_CIS: Attagene CIS-FACTORIAL HepG2 Assay for human RAR-related Orphan Receptor Element (RORE) (AID 2282959); details: HepG2 Attagene cis-factorial RORE reporter, mRNA; actives raise or lower the signal
Summary of the method: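 A 24-hour exposure of transfected HepG2 hepatoma cells precedes RNA isolation and reporter RT-PCR. Labeled products are digested with HpaI and resolved by capillary electrophoresis, with gain or loss of signal scored relative to DMSO.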

[14] = ATG_Sox_CIS: Attagene CIS-FACTORIAL HepG2 Assay for human SRY-box transcription factor (SOX) (AID 2282960); details: HepG2 Attagene cis-factorial SOX reporter, mRNA; actives raise or lower the signal
Summary of the method: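 HepG2, cis reporter units, 24 h exposure. Reporter mRNA: RT-PCR → FAM labelling → HpaI → CE fluorescence. Bidirectional fit vs DMSO.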

[15] = target: Transcription factor Sp1 (Homo sapiens) (UniProt P08047); test: ATG_Sp1_CIS: Attagene CIS-FACTORIAL HepG2 Assay for human Specificity Protein 1 (Sp1) (AID 2282961); details: HepG2 Sp1 cis-reporter transcription, actives raise or lower the signal
Summary of the method: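 Liver-derived HepG2 cells, cis-element reporter library, 24 h treatment; RNA isolated, cDNA amplified with reporter-specific primers, FAM-labeled fragments sized on capillary analyzer. DMSO baseline, bidirectional curve fit.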

[16] = ATG_SREBP_CIS: Attagene CIS-FACTORIAL HepG2 Assay for human Sterol Regulatory Element Binding (SREBP) (AID 2282962); details: HepG2 Attagene cis-factorial SREBP reporter, mRNA; actives raise or lower the signal
Summary of the method: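 Values derive from bidirectional curve fitting with DMSO as baseline. The underlying measurement is reporter mRNA from cis-element-regulated units in transiently transfected HepG2, quantified by RT-PCR and capillary electrophoresis after 24 h exposure.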

[17] = target: Signal transducer and activator of transcription 3 (Homo sapiens) (UniProt P40763); test: ATG_STAT3_CIS: Attagene CIS-FACTORIAL HepG2 Assay for human Signal Transducer and Activator of Transcription 3 (STAT3) (AID 2282963); details: HepG2, Attagene cis-factorial STAT3 reporter transcription; actives raise or lower the signal
Summary of the method: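 Readout is reporter transcript quantified by RT-PCR and capillary electrophoresis, with 6-FAM primer extension and HpaI digestion. Total RNA is taken 24 h after dosing transiently transfected HepG2 carrying cis-regulated reporter units. Bidirectional fit against DMSO.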

[18] = ATG_TA_CIS: Attagene CIS-FACTORIAL HepG2 Assay for human TA Basal Promoter (AID 2282964); details: HepG2 Attagene CIS-factorial TA basal promoter reporter; actives raise or lower the signal
Summary of the method: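 HepG2 cells transiently transfected with multiple reporter units under cis promoter elements, reporting endogenous transcription factor activity; this endpoint tracks the TA basal promoter as background control. Reporter mRNA after 24 h dosing measured by RT-PCR/capillary electrophoresis; bidirectional fits versus DMSO.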

[19] = ATG_GRE_CIS: Attagene CIS-FACTORIAL HepG2 Assay for human Glucocorticoid Response Elements (GRE) (AID 2282947); details: HepG2 GRE cis-reporter, Attagene multiplex mRNA; actives raise or lower the signal
Summary of the method: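 Reporter transcripts read by RT-PCR with capillary electrophoresis fluorescence after a 24 h chemical exposure of HepG2 cells transiently transfected with multiple cis-element reporter units. Gain or loss fitted against DMSO.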

[20] = ATG_PPRE_CIS: Attagene CIS-FACTORIAL HepG2 Assay for human Peroxisome Proliferator-activated Response Element (PPRE) (AID 2282958); details: HepG2 PPRE cis-element reporter, Attagene transcription factor profiling; actives raise or lower the signal
Summary of the method: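 PPRE activity in HepG2: transient cis-reporter transfection, 24 h compound incubation, reporter mRNA by RT-PCR and CE fluorescence; gain/loss fitted against DMSO.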

Measured: AC50

Chain of Hepatocyte nuclear factor 6 (Homo sapiens) (Q9UBC0 whole entry, looked up): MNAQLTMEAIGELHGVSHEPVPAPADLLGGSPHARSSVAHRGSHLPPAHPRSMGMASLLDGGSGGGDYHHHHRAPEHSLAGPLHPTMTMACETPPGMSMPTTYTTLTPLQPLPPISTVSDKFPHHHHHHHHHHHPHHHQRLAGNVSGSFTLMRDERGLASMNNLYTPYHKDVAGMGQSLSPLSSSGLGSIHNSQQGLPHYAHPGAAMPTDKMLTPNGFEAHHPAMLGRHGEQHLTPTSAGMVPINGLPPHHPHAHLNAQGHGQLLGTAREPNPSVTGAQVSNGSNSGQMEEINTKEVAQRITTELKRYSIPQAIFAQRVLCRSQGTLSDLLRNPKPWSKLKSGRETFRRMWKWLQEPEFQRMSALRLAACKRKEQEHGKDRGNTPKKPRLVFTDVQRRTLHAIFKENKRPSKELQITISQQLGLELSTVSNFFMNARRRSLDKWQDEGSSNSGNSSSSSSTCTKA
Chain of Paired box protein Pax-6 (Homo sapiens) (P26367 whole entry, looked up): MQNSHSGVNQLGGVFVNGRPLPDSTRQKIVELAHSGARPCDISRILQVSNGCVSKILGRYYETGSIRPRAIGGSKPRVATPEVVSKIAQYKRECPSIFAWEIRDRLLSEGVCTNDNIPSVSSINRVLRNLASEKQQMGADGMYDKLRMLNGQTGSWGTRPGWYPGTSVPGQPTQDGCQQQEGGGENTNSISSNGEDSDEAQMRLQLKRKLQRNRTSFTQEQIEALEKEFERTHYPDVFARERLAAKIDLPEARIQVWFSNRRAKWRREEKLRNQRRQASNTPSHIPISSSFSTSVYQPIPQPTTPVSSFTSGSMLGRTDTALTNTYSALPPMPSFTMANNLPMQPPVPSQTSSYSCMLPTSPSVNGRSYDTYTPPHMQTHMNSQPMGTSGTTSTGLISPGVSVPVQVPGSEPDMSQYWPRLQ
Chain of Transcription factor Sp1 (Homo sapiens) (P08047 whole entry, looked up, the tested form may be a part): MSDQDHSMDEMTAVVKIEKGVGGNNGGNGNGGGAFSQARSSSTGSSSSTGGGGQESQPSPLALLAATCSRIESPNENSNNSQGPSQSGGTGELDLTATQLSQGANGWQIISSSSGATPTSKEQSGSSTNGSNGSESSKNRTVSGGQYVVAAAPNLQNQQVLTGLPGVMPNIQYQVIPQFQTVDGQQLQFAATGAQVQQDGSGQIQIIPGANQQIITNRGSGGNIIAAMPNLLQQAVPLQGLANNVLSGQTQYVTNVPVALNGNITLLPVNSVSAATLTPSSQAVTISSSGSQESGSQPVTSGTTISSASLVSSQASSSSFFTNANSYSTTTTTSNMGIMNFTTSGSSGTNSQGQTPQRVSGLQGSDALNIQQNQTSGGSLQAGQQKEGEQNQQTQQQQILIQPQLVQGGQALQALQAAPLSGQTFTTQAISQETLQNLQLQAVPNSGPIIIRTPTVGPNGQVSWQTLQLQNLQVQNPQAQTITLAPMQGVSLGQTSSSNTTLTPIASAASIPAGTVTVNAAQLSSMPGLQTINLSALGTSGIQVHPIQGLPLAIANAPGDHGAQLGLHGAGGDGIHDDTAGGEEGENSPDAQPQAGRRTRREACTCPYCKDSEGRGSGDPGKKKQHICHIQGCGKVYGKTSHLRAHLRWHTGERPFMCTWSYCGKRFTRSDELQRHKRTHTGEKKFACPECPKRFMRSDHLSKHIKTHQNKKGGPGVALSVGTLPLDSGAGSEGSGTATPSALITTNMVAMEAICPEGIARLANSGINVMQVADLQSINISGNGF
Chain of Heat shock factor protein 1 (Homo sapiens) (Q00613 whole entry, looked up): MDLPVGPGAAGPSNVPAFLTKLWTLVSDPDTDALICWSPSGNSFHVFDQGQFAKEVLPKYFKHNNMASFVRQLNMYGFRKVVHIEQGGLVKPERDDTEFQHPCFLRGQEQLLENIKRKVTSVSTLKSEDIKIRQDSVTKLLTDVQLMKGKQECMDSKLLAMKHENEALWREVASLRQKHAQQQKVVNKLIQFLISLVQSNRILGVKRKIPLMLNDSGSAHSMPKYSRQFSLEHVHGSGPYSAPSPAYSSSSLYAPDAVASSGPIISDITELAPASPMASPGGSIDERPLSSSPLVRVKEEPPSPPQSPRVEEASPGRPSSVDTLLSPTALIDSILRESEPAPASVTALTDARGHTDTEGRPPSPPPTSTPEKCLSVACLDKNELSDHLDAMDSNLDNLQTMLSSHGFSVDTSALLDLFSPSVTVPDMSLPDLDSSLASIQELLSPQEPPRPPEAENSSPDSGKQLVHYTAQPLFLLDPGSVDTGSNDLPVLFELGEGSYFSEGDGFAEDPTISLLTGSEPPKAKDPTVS
Chain of Signal transducer and activator of transcription 3 (Homo sapiens) (P40763 whole entry, looked up): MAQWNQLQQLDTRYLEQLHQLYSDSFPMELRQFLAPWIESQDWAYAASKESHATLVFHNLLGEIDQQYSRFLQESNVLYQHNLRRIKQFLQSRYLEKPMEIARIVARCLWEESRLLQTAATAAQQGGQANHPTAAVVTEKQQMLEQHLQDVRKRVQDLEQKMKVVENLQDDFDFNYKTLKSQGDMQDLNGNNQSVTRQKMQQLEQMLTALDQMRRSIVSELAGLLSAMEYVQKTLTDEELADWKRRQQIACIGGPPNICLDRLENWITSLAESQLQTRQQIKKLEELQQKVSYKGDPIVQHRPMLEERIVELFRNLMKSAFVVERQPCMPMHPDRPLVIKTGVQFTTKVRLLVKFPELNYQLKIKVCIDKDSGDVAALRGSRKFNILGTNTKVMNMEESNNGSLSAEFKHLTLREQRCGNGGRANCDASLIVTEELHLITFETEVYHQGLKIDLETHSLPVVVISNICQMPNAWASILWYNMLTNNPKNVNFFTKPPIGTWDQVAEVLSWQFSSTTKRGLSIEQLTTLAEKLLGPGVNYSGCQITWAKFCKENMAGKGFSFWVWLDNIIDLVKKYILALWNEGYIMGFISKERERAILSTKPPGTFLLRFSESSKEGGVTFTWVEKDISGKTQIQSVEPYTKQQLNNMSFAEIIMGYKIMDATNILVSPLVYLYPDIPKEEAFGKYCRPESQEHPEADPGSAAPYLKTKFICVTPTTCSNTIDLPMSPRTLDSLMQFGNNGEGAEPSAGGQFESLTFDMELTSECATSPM
Chain of Hypoxia-inducible factor 1-alpha (Homo sapiens) (Q16665 whole entry, looked up): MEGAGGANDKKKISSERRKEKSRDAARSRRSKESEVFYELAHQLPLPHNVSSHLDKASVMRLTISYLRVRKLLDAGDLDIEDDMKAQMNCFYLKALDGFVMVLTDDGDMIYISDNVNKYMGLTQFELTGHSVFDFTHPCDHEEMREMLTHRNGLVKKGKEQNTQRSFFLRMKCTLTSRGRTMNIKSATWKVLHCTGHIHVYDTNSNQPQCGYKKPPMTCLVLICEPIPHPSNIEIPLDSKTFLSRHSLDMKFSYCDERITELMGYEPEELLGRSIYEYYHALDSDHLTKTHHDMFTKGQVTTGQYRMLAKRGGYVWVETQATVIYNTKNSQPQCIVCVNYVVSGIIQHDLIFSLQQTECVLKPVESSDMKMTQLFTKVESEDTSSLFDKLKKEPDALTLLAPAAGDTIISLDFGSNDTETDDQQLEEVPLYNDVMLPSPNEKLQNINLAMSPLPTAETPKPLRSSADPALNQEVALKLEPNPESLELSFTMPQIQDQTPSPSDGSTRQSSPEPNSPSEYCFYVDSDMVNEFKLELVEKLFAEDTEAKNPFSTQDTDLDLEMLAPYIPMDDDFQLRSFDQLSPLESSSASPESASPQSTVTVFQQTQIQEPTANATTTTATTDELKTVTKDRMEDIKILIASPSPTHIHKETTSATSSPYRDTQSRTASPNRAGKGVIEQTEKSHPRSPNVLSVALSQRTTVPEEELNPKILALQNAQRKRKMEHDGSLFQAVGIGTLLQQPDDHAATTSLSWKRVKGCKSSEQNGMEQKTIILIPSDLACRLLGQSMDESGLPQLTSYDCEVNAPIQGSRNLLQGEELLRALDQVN
Chain of Bile acid receptor (Homo sapiens) (Q96RI1 whole entry, looked up): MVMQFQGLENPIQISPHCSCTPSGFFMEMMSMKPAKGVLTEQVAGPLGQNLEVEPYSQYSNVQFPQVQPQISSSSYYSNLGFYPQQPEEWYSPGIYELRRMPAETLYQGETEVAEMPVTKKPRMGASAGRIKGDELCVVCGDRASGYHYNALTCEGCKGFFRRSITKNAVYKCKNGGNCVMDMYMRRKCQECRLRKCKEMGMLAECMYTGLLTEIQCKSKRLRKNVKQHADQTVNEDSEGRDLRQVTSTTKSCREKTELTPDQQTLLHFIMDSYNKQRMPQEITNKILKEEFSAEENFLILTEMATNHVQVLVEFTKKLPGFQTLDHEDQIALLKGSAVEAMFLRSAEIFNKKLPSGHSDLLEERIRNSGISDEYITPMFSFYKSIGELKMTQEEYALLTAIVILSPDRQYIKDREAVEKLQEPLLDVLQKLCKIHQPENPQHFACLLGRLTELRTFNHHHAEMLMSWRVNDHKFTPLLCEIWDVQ

Oc1ccc2ccccc2c1N=Nc1ccccc1
inactive: [1] | [2] | [3] | [4] | [5] | [7] | [8] | [11] | [14] | [15] | [16] | [17] | [18]
active: [6] 1.24 µM | [9] 2.47 µM | [10] 5.39 µM | [12] 7.05 µM | [13] 2 µM

OC[C@@H](O)[C@@H](O)[C@H](O)[C@H](O)CO
inactive: [1] | [3] | [4] | [5] | [6] | [7] | [8] | [9] | [11] | [12] | [13] | [15] | [16] | [17] | [18]

CNCc1cc(F)ccc1Oc1ccc(Cl)c(Cl)c1
active: [12] 7.83 µM
inactive: [1] | [19] | [3] | [4] | [5] | [6] | [7] | [8] | [9] | [11] | [20] | [13] | [14] | [15] | [16] | [17] | [18]

COC(=O)c1ccc(O)cc1
inactive: [1] | [19] | [3] | [4] | [5] | [6] | [7] | [8] | [9] | [11] | [12] | [20] | [15] | [16] | [17] | [18]

C[C@]12C=CC(=O)C=C1CC[C@@H]1[C@@H]2C(=O)C[C@@]2(C)[C@H]1CC[C@]2(O)C(=O)CO
active: [12] 55.6 µM
inactive: [1] | [3] | [4] | [5] | [6] | [7] | [8] | [9] | [10] | [11] | [13] | [15] | [16] | [17] | [18]

Cc1cccc(Nc2cc(Cl)nc(SCC(=O)O)n2)c1C
active: [12] 29.8 µM
inactive: [1] | [19] | [3] | [4] | [5] | [7] | [8] | [9] | [10] | [11] | [13] | [14] | [15] | [16] | [17] | [18]

O=C(N[C@@H](Cc1ccccc1)[C@@H](O)C(=O)N1C[C@@H](O)[C@@H](O)C1)c1cc2cc(Cl)ccc2[nH]1
inactive: [1] | [19] | [3] | [4] | [5] | [6] | [7] | [8] | [11] | [12] | [20] | [13] | [14] | [15] | [16] | [17]
active: [9] 100 µM | [18] 128 µM

CCCCCCCCCCC
inactive: [1] | [19] | [3] | [4] | [5] | [6] | [7] | [8] | [9] | [10] | [11] | [12] | [13] | [15] | [16] | [17] | [18]
